The record followed here is publication PMC12431657, “Discovery and mechanistic insights of dibenzoylmethane as a broad spectrum inhibitor of coronavirus” (PLOS Pathogens, 2025).

Each structure is given as a SMILES string. Where a name gives a salt, the structure may show the parent alone. Read-outs that look alike come from different tables or passages of the source. Screen size: about 3,300 compounds; about 95 (3%) showed an effect of 50% or more. This excerpt belongs to a sample that is enriched for strong results.

The test system of the assay is HCoV-229E. Also on record: species or system Huh-7; HTS, protection from HCoV-229E induced cell death, luminescent cell viability (CellCounting-Lite 2.0), inhibition rate. As to conditions: 24 h post infection, 1 h compound pre-incubation, 10 µM, inhibitor.

As for `CC(C)C1=Cc2ccc3c(c2C(=O)C1=O)CCCC3(C)C` [Miltirone], the “229E Inhibition rate” value was 4.2%. Same read-out and setting: then `O=C(O)Cc1cccc(O)c1` [3-Hydroxyphenylacetic acid], with 11%. For `C=C1C[C@@]2(O)O[C@@]3(C[C@H]2C(C)C)[C@@H](C)CC[C@@H]13` [Curcumol], the “229E Inhibition rate” value amounted to 11.7%.

Turning to `C=C1C[C@]2(O)O[C@@]3(CC2=C(C)C)[C@@H](C)CC[C@@H]13` [Isocurcumenol], the “229E Inhibition rate” value is 10.7%. In the case of `CC1=C[C@]2(O)O[C@@]3(CC2=C(C)C)[C@@H](C)CC[C@@H]13` [Curcumenol], the “229E Inhibition rate” value was 64.3%.

Consider `O=C1CCCCC1=O` [1,2-Cyclohexanedione], for which the “229E Inhibition rate” value came out at 20.8%. Same read-out and setting: then `C=C(C)C1CC=C(C)C(O)C1` (mixture of isomers) [Carveol], with 14.5%. As for `C[C@H]1CC[C@@H]2N(C1)C[C@H]1[C@@H]3C[C@H]4[C@@H](CC(=O)[C@H]5C[C@@H](O[C@@H]6O[C@H](CO)[C@@H](O)[C@H](O)[C@H]6O)CC[C@@]54C)[C@@H]3CC[C@@H]1[C@]2(C)O` [Edpetiline], the “229E Inhibition rate” value is on record as 11.7%. Take `COC(=O)c1ccccc1O[C@@H]1O[C@H](CO[C@@H]2OC[C@@H](O)[C@H](O)[C@H]2O)[C@@H](O)[C@H](O)[C@H]1O` [Gaultherin]: the “229E Inhibition rate” value was determined as 45.9%. Still for that read-out and setting: the value for `COc1ccc(C(C)=O)c(O[C@@H]2O[C@H](CO[C@@H]3OC[C@H](O)[C@H](O)[C@H]3O)[C@@H](O)[C@H](O)[C@H]2O)c1` [Apiopaeonoside] was 0%. On the same count and under the same terms, then `O[C@@H]1[C@@H](O)[C@H](OC/C=C/c2ccccc2)O[C@H](CO[C@@H]2OC[C@H](O)[C@H](O)[C@H]2O)[C@H]1O` [Rosavin], with 56.6%; and `O=C1NCN(c2ccccc2)C12CCN(CCCOc1ccc(F)cc1)CC2` [Spiramide], with 51.4%. `Cc1cc(O)c2c(c1)C(=O)c1cccc(O)c1C2=O` [Chrysophanol]: the “229E Inhibition rate” value worked out at 29.5%.

Take `O=C1c2cccc(O)c2C(=O)c2c(O)cccc21` [Danthron]: the “229E Inhibition rate” value was found to be 0%. The same measure, in the same setting: then `O=C(O)c1cc(O)c2c(c1)C(=O)c1cccc(O)c1C2=O` [Rhein], with 55.2%. `C=C1C=CC(C(C)C)CC1` (stereo not drawn) [β-Phellandrene]: the “229E Inhibition rate” value is reported as 51.8%. On the same count and under the same terms, then `CC(C)=CC[C@]12Oc3cc(O)c([C@H]4C=C(C)C[C@H](c5ccc(O)cc5O)[C@H]4C(=O)c4ccc(O)cc4O)c(O)c3C(=O)[C@@]1(O)Oc1cc(O)ccc12` [Sanggenon C], with 43.3%; and `COC(=O)C1=CO[C@@H](C)[C@H]2CN3CCc4c([nH]c5ccccc45)[C@@H]3C[C@H]12` [Ajmalicine], with 55.3%. For `COC(=O)C1=CO[C@@H](C)[C@H]2CN3CC[C@]4(C(=O)Nc5ccccc54)[C@@H]3C[C@H]12` [Mitraphylline], the “229E Inhibition rate” value was found to be 5.5%. Turning to `COC(=O)[C@@H]1[C@H]2C[C@H]3c4[nH]c5ccccc5c4CCN3C[C@@H]2CC[C@@H]1O` [Yohimbine], the “229E Inhibition rate” value (229E Inhibition rate, 24 h) turned out to be 50.5%. As to `COC(=O)[C@H]1[C@H]2C[C@H]3c4[nH]c5ccccc5c4CCN3C[C@H]2CC[C@@H]1O` [Rauwolscine (hydrochloride)], the “229E Inhibition rate” value is reported as 43.9%. Take `COC(=O)[C@@H]1[C@H]2C[C@H]3c4[nH]c5ccccc5c4CCN3C[C@@H]2CC[C@@H]1O` [Yohimbine (Hydrochloride)]: for the setting “229E Inhibition rate, 24 h”, the “229E Inhibition rate” value turned out to be 36%.

For `COC(=O)C1=CO[C@@H](C)[C@@H]2CN3CC[C@@]4(C(=O)Nc5ccccc54)[C@@H]3C[C@H]12` [Isopteropodine], the “229E Inhibition rate” value is given as 13.3%. Same read-out and setting: then `Cn1cnc2c(ncn2[C@@H]2O[C@H](CO)[C@@H](O)[C@H]2O)c1=N` [1-Methyladenosine], with 12.1%. Turning to `N[C@@H](Cc1c[nH]c2ccc(O)cc12)C(=O)O` [5-Hydroxytryptophan], the “229E Inhibition rate” value (229E Inhibition rate, 24 h) was 13.7%. On the same count and under the same terms, the value for `C[N+]1(C)CCC[C@H]1C(=O)[O-]` [Stachydrine hydrochloride] was 11.8%.

For the compound `C[C@H]1CC[C@]2(NC1)O[C@H]1C[C@H]3[C@@H]4CC[C@H]5C[C@@H](O)CC[C@]5(C)[C@H]4CC[C@]3(C)[C@H]1[C@@H]2C` [Tomatidine (hydrochloride)], for the setting “229E Inhibition rate, 24 h”, the “229E Inhibition rate” value stood at 28.3%. In the case of `C[C@H]1CC[C@]2(NC1)O[C@H]1C[C@H]3[C@@H]4CC[C@H]5C[C@@H](O)CC[C@]5(C)[C@H]4CC[C@]3(C)[C@H]1[C@@H]2C` [Tomatidine], the “229E Inhibition rate” value (229E Inhibition rate, 24 h) came out at 55.9%. As to `C[C@@H]1CC[C@@]2(OC1)O[C@H]1C[C@H]3[C@@H]4CC[C@H]5C[C@@H](O)CC[C@]5(C)[C@H]4CC[C@]3(C)[C@H]1[C@@H]2C` [Tigogenin], the “229E Inhibition rate” value worked out at 11%. On the same count and under the same terms, the value for `COc1cc(-c2oc3cc(O)cc(O)c3c(=O)c2O)ccc1O` [Isorhamnetin] was 7.4%; that for `COc1cc2c(cc1O)CC[N+](C)(C)[C@@H]2Cc1ccc(O)cc1` [Lotusine (hydroxide)] was 0%; that for `COc1cc(/C=C/C(=O)OC[C@H]2O[C@H](O[C@]3(CO)O[C@H](CO)[C@@H](O)[C@@H]3OC(=O)/C=C/c3cc(OC)c(OC)c(OC)c3)[C@H](O)[C@@H](O)[C@@H]2O)cc(OC)c1O` [Tenuifoliside C] was 19.9%. Consider `CC(=O)c1ccc(C)cc1` [4'-Methylacetophenone], for which the “229E Inhibition rate” value was 8.7%. Still for that read-out and setting: the value for `CC(C)=CC(=O)C[C@H](C)c1ccc(C)cc1` [ar-Turmerone] was 53%. For the compound `Cc1ccc(C(=O)O)cc1` [p-Toluic acid], the “229E Inhibition rate” value came out at 6.6%. On the same count and under the same terms, the value for `CC1=COC(=O)[C@H]2[C@@H]1CC[C@@H]2C` [4aα,7α,7aα-Nepetalactone] was 8.3%; that for `CC(=O)CCc1ccc(O[C@@H]2O[C@H](CO)[C@@H](O)[C@H](O)[C@H]2O)cc1` [Raspberry ketone glucoside] was 19.3%. Take `C=C[C@H]1CN2CC[C@]3(C(=O)Nc4ccccc43)[C@@H]2C[C@@H]1/C(=C\OC)C(=O)OC` [Corynoxeine]: the “229E Inhibition rate” value is on record as 15.2%.
